Assay outcomes as filed in PubChem.
Compounds with a hit are over-represented: about 2.8% of the library has one in this group of screens.
rCAG RNA binder: binds r(CAG) RNA repeats. r(CAG) RNA repeat, TO-PRO-1 dye displacement fluorescence. inhibition, % at 3 µM. 370,000 tested, 1.3% active;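 active = inhibition above the plate cutoff, the mean of all test compounds on that plate plus 3 SD, cut at about 35% in these data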;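 note: 0% = DMSO alone and 100% = 100 µM mitoxantrone as full dye displacement; higher means more dye released from RNA so lower well fluorescence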
MsrA inhibitor: inhibits bovine methionine sulfoxide reductase A. purified bovine MsrA, absorbance read-out. 360,000 tested, 0.75% active. inhibition, % at 15.5 µM;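 note: 0% = vehicle wells with enzyme and 100% = reference inhibitor wells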
HGIII-sPLA2 inh: Blocks human group III sPLA2 activity; 370,000 tested, 0.56% active; Q9NZ20; QFRET BODIPY PC-A2 liposome hydrolysis, fluorescence; AID 743126; inhibition, % at 12.2 µM;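 active = inhibition above mean plus 3 SD of compounds lying within the high and low control bounds, cut at about 19% in these data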;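 note: 0% = median of test compound wells and 100% = no enzyme DMSO wells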
Target sequence (Q9NZ20 whole entry, looked up): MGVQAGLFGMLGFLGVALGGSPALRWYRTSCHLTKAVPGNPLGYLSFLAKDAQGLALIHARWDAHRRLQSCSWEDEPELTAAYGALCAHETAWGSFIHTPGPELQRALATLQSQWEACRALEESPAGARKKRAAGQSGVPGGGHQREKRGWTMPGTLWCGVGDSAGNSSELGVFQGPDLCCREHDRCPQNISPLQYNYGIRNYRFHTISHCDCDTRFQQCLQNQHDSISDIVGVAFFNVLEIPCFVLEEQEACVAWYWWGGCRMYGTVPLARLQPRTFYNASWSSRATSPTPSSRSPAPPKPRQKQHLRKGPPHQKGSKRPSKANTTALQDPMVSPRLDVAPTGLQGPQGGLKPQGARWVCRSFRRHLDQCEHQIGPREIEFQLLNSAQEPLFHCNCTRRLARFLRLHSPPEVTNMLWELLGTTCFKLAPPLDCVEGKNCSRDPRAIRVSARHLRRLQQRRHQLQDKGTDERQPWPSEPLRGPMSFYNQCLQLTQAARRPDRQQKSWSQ
MsrA act: bovine methionine sulfoxide reductase A activation; purified bovine MsrA, absorbance read-out; activation, % at 10.6 µM; AID 602163; 360,000 tested, 0.3% active; in the data active = activation above about 7.5%;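 note: 0% = vehicle and 100% = reference activator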
MsrA inh confirm: bovine MsrA inhibition, confirmed. shares compounds with MsrA inhibitor. purified bovine MsrA, absorbance read-out. inhibition, % at 15.5 µM. 2,300 tested, 41% active;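 note: coupled to thioredoxin reductase with NADPH and selenocystamine and DMSO as substrate; 0% = vehicle only and 100% = full effect of reference inhibitor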
The depositor's hits bear a star; . = not tested or not shown. Cut-off read from the data, not from the text of the source, unless noted: active = inhibition above about 4.5%; inactive = the rest.

SMILES | rCAG RNA binder | MsrA inhibitor | HGIII-sPLA2 inh | MsrA act | MsrA inh confirm
O=C(O)CNS(=O)(=O)c1ccc(F)cc1 | -1.1 | -0.1 | -2.4 | -2.9 | .
CC1(C(=O)NS(=O)(=O)c2ccccc2Cl)CCN1C(=O)Cc1ccccc1 (configuration not stated) | 5.4 | -0.7 | 2.4 | -1.3 | .
CCOC(=O)C1CCN(C(=O)c2c(C)oc3c2C(=O)c2ccccc2C3=O)CC1 | 11.7 | 9.3* | 0.9 | 2.0 | 13.7*
N#Cc1c2ccccc2nc2ccccc12 | -2.3 | 7.0* | 11.1 | -3.3 | 5.0*
CCOC(=O)Cn1cc(/C=N/NC(=O)c2ccc(C#N)cc2F)c2ccccc21 | 3.2 | 6.2* | -10.9 | -3.9 | 3.6
COc1ccc(C(=O)N/C(=C\c2cccc3ccccc23)C(=O)NCCc2c[nH]c3ccccc23)cc1OC | 19.6 | 5.0* | -53.4 | -1.3 | 1.1
O=C(COC(=O)c1cc2ccccc2oc1=O)c1cccc([N+](=O)[O-])c1 | 12.0 | 1.8 | -12.7 | -4.3 | .
O=C(N/N=C/c1cc2c(c([N+](=O)[O-])c1)OCO2)c1ccncc1 | 7.8 | 1.9 | -3.0 | -2.0 | .
Cc1onc(-c2ccccc2)c1C(=O)Nc1nnc(-c2ccncc2)s1 | 12.5 | 5.0* | -3.8 | -19.1 | 4.9*
O=C(CSc1ncnc2c1oc1ccccc12)Nc1cccc(Cl)c1 | 4.9 | -0.2 | 2.9 | -0.2 | .
COc1ccc(/C=N/NC(=O)c2cnccn2)cc1O | 2.2 | 4.8* | -3.9 | -5.7 | 4.8*
c1ccc(-n2cnc3cc(NCc4cccs4)ccc32)cc1 | -1.1 | 0.4 | 1.5 | -1.5 | .
O=C(CN(c1ccc2c(c1)OCCO2)S(=O)(=O)c1ccccc1)N1CCN(Cc2ccccc2)CC1 | -5.6 | 0.1 | -12.0 | -2.6 | .
CCOC(=O)COc1ccc(-c2nnc(-c3ccccc3)o2)cc1 | -3.0 | -0.2 | -5.8 | -11.3 | .
COc1cc(/C=N/NC(=O)c2cc[n+]([O-])cc2)ccc1O | -1.2 | 7.5* | 14.0 | -0.9 | 5.2*
O=C(c1ccccc1)c1ccc(O)cc1O | -196.0 | 5.6* | -166.1 | -6.4 | 2.5
N#Cc1ccc(C(=O)N/N=C/c2cn(CC(=O)O)c3ccccc23)c(F)c1 | 3.5 | 6.8* | 19.2 | -6.0 | 2.8
O=C(Cc1csc(-c2ccccc2)n1)NCc1ccccc1F | -0.2 | 0.1 | 1.9 | . | .
CCn1c(=O)c(C(=O)CN2CCCc3ccccc32)c(N)n(Cc2ccccc2)c1=O | -6.1 | 0.0 | 0.8 | -1.2 | .
CCOc1cc(/C=N\NC(=O)c2c(C)nc3ccccn23)ccc1O | -4.0 | 5.6* | 6.2 | -5.9 | 4.9*
CCOc1ccccc1-c1cc(C(=O)N/N=C/c2ccc(O)c(OC)c2)c2ccccc2n1 | 12.5 | 4.9* | -16.7 | -7.0 | 1.7
COc1ccc(/C=N/Nc2ccccn2)cc1O | 1.1 | 6.1* | -3.3 | -5.1 | 3.4
Cc1ccc(Cn2cccc(NS(C)(=O)=O)c2=O)cc1 | 0.7 | -0.2 | 0.6 | -1.9 | .
CC(=O)c1sc(-c2ccc(F)cc2)cc1NS(=O)(=O)c1ccc(C)cc1 | 1.3 | 1.0 | 0.8 | -3.6 | .
Cn1ccsc1=NC(=O)c1cccc(C#N)c1 | -5.8 | 5.5* | 3.1 | -2.9 | 1.1
SMILES | rCAG RNA binder | MsrA inhibitor | HGIII-sPLA2 inh | MsrA act | MsrA inh confirm
CCCCOC(=O)Nc1ccc(S(=O)(=O)Nc2nccs2)cc1 | 7.5 | -0.8 | -10.0 | -0.9 | .
COC(=O)/C(=C1/Oc2cc3c(cc2S1)OCO3)C(F)(F)F | -2.1 | 6.6* | 2.4 | -0.1 | 7.0*
COc1ccc(/C=N/NC(=O)c2cc3c(OC)ccc(OC)c3[nH]2)cc1O | 14.7 | 6.6* | -28.6 | -4.6 | 5.8*
O=C(NCCC1=CCCCC1)c1ccc(=O)oc1 | -1.2 | 6.9* | 5.7 | -18.2 | 7.1*
COc1ccc(/C=C/C(=O)Nc2ccc(-n3nncc3-c3ccc(OC)c(OC)c3)cc2)cc1OC | 27.5 | 5.1* | 2.4 | -1.8 | 4.4
CCOc1ccc2nc(NC(=O)c3ccccn3)sc2c1 | 4.9 | -0.5 | -2.8 | -3.1 | .
O=C1NC(=S)N/C1=C\c1ccccc1OCc1ccc(C(=O)O)cc1 | 11.2 | 6.4* | -9.7 | -1.5 | 3.1
COc1cc(/C=N/NC(=O)c2cn(-c3cccc(C)n3)cn2)ccc1O | -7.3 | 4.7* | -0.7 | -5.6 | 4.4
COc1ccc(/C=C(/NC(=O)c2ccccc2)C(=O)N/N=C/c2ccncc2)cc1 | 5.1 | 6.0* | 3.6 | -3.5 | 4.9*
COC(=O)c1sccc1NC(=O)c1ccc(Br)o1 | 3.1 | 5.7* | -1.4 | 2.2 | 2.5
CCc1ccc(NC2=CC(=O)CC(C)(C)C2)cc1 | -3.5 | 0.6 | -0.1 | -6.1 | .
COc1cc(NS(=O)(=O)c2ccc(NC(=O)c3ccc(C)o3)cc2)nc(OC)n1 | 5.5 | -0.3 | -10.0 | -1.8 | .
Cc1ccc(NC(=O)CCNS(=O)(=O)c2cccc3nsnc23)cc1 | -1.2 | 1.6 | 3.4 | -1.1 | .
O=C(O)c1cccc(NC2=C(Cl)C(=O)c3ccccc3C2=O)c1 | 2.4 | 4.9* | 5.8 | -10.3 | 0.6
COc1cc(/C=N/NC(=O)C(=O)Nc2ccccn2)ccc1O | -2.4 | 5.3* | 14.8 | -3.8 | 5.0*
CC(=O)Nc1ccc(NC(=O)C(C)Oc2ccc(Cl)cc2Cl)cc1 (configuration not stated) | -3.4 | 1.8 | 0.6 | -9.3 | .
O=C(O)c1cccc(N/N=C/c2sc(N3CCOCC3)nc2-c2ccccc2)c1 | 25.5 | 18.9* | -2.2 | -14.8 | 16.9*
COc1ccc(/C=N/NC(=O)c2cc(-c3ccccc3)nc3ccccc23)c(OC)c1 | 17.0 | 5.4* | -4.4 | -5.6 | 3.7
Cc1ccnc(SCc2cc(=O)c(OC(=O)c3ccccc3)co2)n1 | -0.9 | 0.7 | 7.6 | -4.3 | .
COc1ccc(C(=O)NC(=S)Nc2ccc3[nH]c(=O)[nH]c3c2)cc1 | 3.6 | 0.4 | 8.5 | -4.2 | .
COc1ccc(/C=C(\CC(=O)O)c2nc3ccccc3s2)cc1O | 14.6 | 5.6* | -10.3 | -9.4 | 4.5
Cc1nc2ccccn2c1C(=O)N/N=C/c1ccc2c(c1)OCO2 | -2.4 | 2.6 | -4.4 | -6.1 | .
O=C(N/N=C/C=C/c1ccccc1)c1ccncc1 | 1.9 | 8.0* | -1.9 | -1.0 | 6.9*
Cc1cc(F)ccc1NC(=O)c1ccc(NS(=O)(=O)c2cccs2)cc1 | 8.0 | -0.7 | -3.0 | -1.9 | .
COc1cc(/C=C/C(=O)Nc2ccc(S(=O)(=O)Nc3ncccn3)cc2)ccc1OCC#N | 19.1 | 4.9* | -18.7 | -5.4 | 2.3
SMILES | rCAG RNA binder | MsrA inhibitor | HGIII-sPLA2 inh | MsrA act | MsrA inh confirm
CNC[C@H]1Oc2c(NC(=O)C3CC3)cccc2C(=O)N([C@H](C)CO)C[C@@H]1C | -2.3 | -0.8 | 0.4 | 1.4 | .
CC(=O)Nc1ccc(NC2=C/C(=N/S(=O)(=O)c3cccs3)c3ccccc3C2=O)cc1 | 10.2 | 47.0* | -6.6 | 0.9 | 44.1*
CC(C)CNC(=O)c1coc(=O)c(Br)c1 | -1.6 | 5.7* | -0.6 | -5.7 | 6.1*
COc1ccc(/C=N/N=C2/NC(=O)C(CC(=O)O)S2)cc1OCc1ccc(Cl)cc1 (configuration not stated) | 25.8 | 7.3* | 2.1 | -10.4 | 5.9*
Fc1cccc(Cc2c(-c3ccccc3)nc3ccc(Br)cn23)c1 | 11.0 | 0.1 | -10.8 | -4.9 | .
COc1ccc(C(C)C)cc1S(=O)(=O)Nc1ccccn1 | 5.5 | 1.5 | -1.0 | -1.7 | .
Cc1ccc(S(=O)(=O)N2[C@@H](c3cccc(Cl)c3)C(C(=O)O)=CC[C@H]2c2cccc(Cl)c2)cc1 | 8.7 | 0.2 | -5.2 | -3.2 | .
